Source: PubChem BioAssay
Shown are actives, neighbours in structure and some others; about 1.1% of the full set was active somewhere.
HTT cytoprotect: cytoprotection in Huntington HTT-Q103 PC12 cell model. PC12 HTT-Q103 induced, cytoprotection, ATP luminescence, 40 h. Potency, µM (titrated, usually from 56.4 µM), for the others: cytoprotection (ATP increase), actives largely listed as activators. 0.14% of 230,000 active; note: potency is the fitted concentration of half-maximal effect; % of control where 0% means no effect; nearly all actives have a fitted effect of over 45% in size
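Compounds were screened for protection of PC12 cells against cell death after tebufenozide induction (100 nM final) of mutant Huntingtin exon 1 (Q103) fused to GFP.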
NPSR antagonist: antagonists of human neuropeptide S receptor cAMP signaling | 1% of 220,000 active | Potency, µM (highest dose often 38.3 µM), without a hit: top-dose activity change, negative = inhibition, usual class: inhibitors | CHO-NPSR cells, cAMP TR-FRET, antagonist mode | AID 1461; note: potency is the fitted concentration of half-maximal effect; % is set by controls: 0 for no effect and ±100 for the full control effect; nearly all actives have a fitted effect of over 50% in size
Target sequence (Q6W5P4 whole entry, looked up): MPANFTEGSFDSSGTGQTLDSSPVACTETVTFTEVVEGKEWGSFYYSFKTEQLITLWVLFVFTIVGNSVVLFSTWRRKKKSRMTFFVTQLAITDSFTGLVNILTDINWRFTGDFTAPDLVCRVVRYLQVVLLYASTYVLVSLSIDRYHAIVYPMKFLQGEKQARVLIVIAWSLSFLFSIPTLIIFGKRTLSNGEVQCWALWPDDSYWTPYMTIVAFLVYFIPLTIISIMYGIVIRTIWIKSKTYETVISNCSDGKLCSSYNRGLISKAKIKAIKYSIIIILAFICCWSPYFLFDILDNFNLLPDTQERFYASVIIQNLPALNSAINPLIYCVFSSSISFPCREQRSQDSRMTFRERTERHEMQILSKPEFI
CBFb-RUNX1 inh: CBF-beta/RUNX1 interaction disruption; Q01196+Q13951; AlphaScreen CBFb-His/RUNX1-biotin binding, biochemical; Potency, µM (series often up to 59.8 µM), without a hit: at the top dose activity, negative = inhibition, usual class: inhibitors; 230,000 tested, under 10 active; AID 1477; note: % of control where 0% means no effect
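Proteins preincubated together for 20 min at RT before compound addition; 15 min later, nickel and streptavidin beads were added and left 90 min prior to AlphaScreen measurement.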
MBNL1 CUG block: MBNL1-poly(CUG) RNA binding inhibition. Potency, µM (highest dose often 57.5 µM), inactives show top-dose activity change, negative = inhibition, usual class: inhibitors. TR-FRET MBNL1-His/biotin-(CUG)12 binding, 665/545 ratio. 0.036% of 280,000 active. Q9NR56; active = well fitted inhibition curve with a large enough effect in the signal ratio, with a control signal flat, not every such curve was filed as active; inconclusive = small, poorly fitted or top-dose-only effect, or effect the other way, or a change in a side signal; inactive = no such curve, though single readings can be large or run the other way; the % refers to the signal ratio; note: potency is the fitted concentration of half-maximal effect; % is set by controls: 0 for no effect and ±100 for the full control effect
Target sequence (Q9NR56 whole entry, looked up): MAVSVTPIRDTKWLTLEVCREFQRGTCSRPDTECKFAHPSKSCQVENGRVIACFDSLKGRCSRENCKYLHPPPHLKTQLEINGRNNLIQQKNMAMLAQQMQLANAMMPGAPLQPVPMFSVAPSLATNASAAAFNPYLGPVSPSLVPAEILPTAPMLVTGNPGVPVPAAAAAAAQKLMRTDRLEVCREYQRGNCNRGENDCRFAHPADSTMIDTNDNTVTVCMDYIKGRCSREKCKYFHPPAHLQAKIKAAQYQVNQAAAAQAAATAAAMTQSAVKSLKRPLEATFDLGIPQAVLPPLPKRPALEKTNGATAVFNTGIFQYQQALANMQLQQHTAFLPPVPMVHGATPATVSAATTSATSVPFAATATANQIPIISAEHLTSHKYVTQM
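TR-FRET between His-tagged MBNL1 and biotin-(CUG)12 RNA, detected with Tb anti-His antibody (0.055 ng/ul) and streptavidin-XL665 (5 nM), 60 min at room temperature. Compounds titrated 92 nM to 58 uM; 665/545 nm ratio normalized to buffer and complex controls.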
HttQ103 aggreg: mutant huntingtin aggregation inhibition | PC12 HttQ103-GFP aggregates, Acumen cytometry, 40 h | Potency, µM (titrated, usually from 46.1 µM), without a hit: top-dose activity change, negative = inhibition, most hits filed as inhibitors | 1.1% of 220,000 active | AID 1688; note: potency is the fitted concentration of half-maximal effect; % is set by controls: 0 for no effect and ±100 for the full control effect; nearly all actives have a fitted effect of over 60% in size
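Steps: seed 1500 PC12 HTTQ103-GFP cells/well; add tebufenozide, 100 nM final; add compound titration; add ATPLite reagent; quantify GFP aggregates by laser scanning cytometry.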
Lamin A splicing: LMNA splicing modulation | Potency, µM (doses to about 46.1 µM), for inactives: at the highest dose ratio change, negative = inhibition, most hits filed as inhibitors | HeLa LMNA splicing GFP/RFP minigene ratio, 48 h | 0.01% of 200,000 active; active = well fitted inhibition curve with a large enough effect in the signal ratio, with a control signal flat, not every such curve was filed as active; inconclusive = small, poorly fitted or top-dose-only effect, or effect the other way, or a change in a side signal; the % refers to the signal ratio; note: potency is the fitted concentration of half-maximal effect; % is set by controls: 0 for no effect and ±100 for the full control effect
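S3 HeLa cells stably expressing lamin A-EGFP splicing minigene plus DsRed2, 600 cells/well, 48 h compound exposure at 37C. Laser-scanning cytometry; analysed as GFP (500-530 nm)/RFP (575-640 nm) total intensity ratio; 0.5% DMSO vehicle.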
* marks the source's active call; other numbers are inactive results; ! = not confirmed by another sample; [ ] = dose if it differs, or a comment. Unless noted, calls come from the whole dose curve; as a rule, active = well fitted curve in the direction sought with a large enough effect; inconclusive = small, poorly fitted or top-dose-only effect, or another doubt; inactive = no such curve, though single readings can be large; an effect the other way counts as inactive or inconclusive.

What do the screens show for `COc1cccc(-c2noc(N)c2C#N)c1`?
HTT cytoprotect: -11%; NPSR antagonist: 1%[46.1 µM]; CBFb-RUNX1 inh: -2%; MBNL1 CUG block: -7%; HttQ103 aggreg: 11µM*; Lamin A splicing: -1%

What do the screens show for `CCCCC[C@H](O)/C=C/C=C\C=C\C=C\[C@@H](O)[C@@H](O)CCCC(=O)O`?
HTT cytoprotect: -10%; CBFb-RUNX1 inh: 18%

What do the screens show for `C(=N\Nc1nc2ccccc2[nH]1)/c1ccccn1`?
HTT cytoprotect: -199%; NPSR antagonist: 10µM*; CBFb-RUNX1 inh: inconclusive; MBNL1 CUG block: 9%; HttQ103 aggreg: 7.1µM*

How did NCC[C@H](N)C(=O)O do in these assays?
HTT cytoprotect: -4%[10 µM]

How did COc1ccc(-c2cn(-c3ccc(OC)cc3)c3[n+]2-c2ccccc2CC3)cc1 do in these assays?
HTT cytoprotect: -50%[10 µM]; NPSR antagonist: -2%; CBFb-RUNX1 inh: -11%; MBNL1 CUG block: -12%; HttQ103 aggreg: inconclusive; Lamin A splicing: inconclusive

Results for CS(=O)(=O)c1ccc2nc(NC(=O)CCC(=O)c3cccs3)sc2c1 ?
HTT cytoprotect: -12%[10 µM]; NPSR antagonist: -25%[46.1 µM]; CBFb-RUNX1 inh: -11%; MBNL1 CUG block: 30%; HttQ103 aggreg: 0.79µM*; Lamin A splicing: 9%

Results for CCCOc1ccc(C(=O)NNC(=S)NC(=O)c2ccccc2)cc1 ?
MBNL1 CUG block: -8%

How did CCN1/C(=C/c2ccc3cc(C)ccc3[n+]2CC)Sc2cc(C)ccc21 do in these assays?
HTT cytoprotect: -140%; NPSR antagonist: -45%; CBFb-RUNX1 inh: -24%; HttQ103 aggreg: 1µM*; Lamin A splicing: inconclusive

How did CN=C1C=CC(=C(c2ccc(N(C)C)cc2)c2ccc(N(C)C)cc2)C=C1 do in these assays?
HTT cytoprotect: -99%; HttQ103 aggreg: 8.9µM*

What do the screens show for `c1ccc(CN2CCC3(CC2)SSC2(CCN(Cc4ccccc4)CC2)SS3)cc1`?
HTT cytoprotect: 4%[10 µM]

Results for c1ccc2c(c1)CC/C2=N/Nc1nc2ccccc2[nH]1 ?
HTT cytoprotect: 1%[10 µM]; NPSR antagonist: 7.9µM*; CBFb-RUNX1 inh: -21%; MBNL1 CUG block: -2%; HttQ103 aggreg: -12%; Lamin A splicing: inconclusive

How did O=P(CCCCCCCCCP(=O)(c1ccccc1)c1ccccc1)(c1ccccc1)c1ccccc1 do in these assays?
HTT cytoprotect: -124%; NPSR antagonist: 13µM*; CBFb-RUNX1 inh: 7%; MBNL1 CUG block: inconclusive; HttQ103 aggreg: 11µM*; Lamin A splicing: -3%

How did COc1ccc(NC(=O)N2CC[C@@]3(CCCN(C(=O)c4ccncc4)C3)C2)cc1 do in these assays?
HTT cytoprotect: 2.2µM*

Results for O=C(O)c1ccc(C2CCCCC2)cn1 ?
HTT cytoprotect: -43%; NPSR antagonist: -1%[46.1 µM]; CBFb-RUNX1 inh: -15%; MBNL1 CUG block: -3%; HttQ103 aggreg: 3.2µM*; Lamin A splicing: -22%

Results for CC(C)C(N)C(=O)O (configuration not stated) ?
HTT cytoprotect: -19%; CBFb-RUNX1 inh: 13%

Results for COc1ccc(Cl)cc1-c1ccc(C(=O)O)o1 ?
HTT cytoprotect: -27%[96.6 µM]; CBFb-RUNX1 inh: 12%[89.1 µM]

Results for Cc1ccc(OCC(=O)Nc2ccc3nc(SCC(=O)N(C)c4ccccc4)sc3c2)cc1 ?
Lamin A splicing: -5%[46 µM]

How did COc1ccc2c(c1)CCC1C2CC[C@]2(C)[C@H](NCCCCCCN3C(=O)C=CC3=O)CC[C@@H]12 (some centres not stated) do in these assays?
HTT cytoprotect: -3%[1.9 µM]

Results for O=C1C2=CC[C@H]3C(=O)N(Cc4ccccc4)C(=O)[C@@H]3[C@@H]2[C@H](O)[C@@H]2O[C@H]12 ?
HTT cytoprotect: inconclusive; CBFb-RUNX1 inh: -17%[13.1 µM]

Results for CCc1cccc(C)c1NS(=O)(=O)c1cc2[nH]c(=O)c(=O)[nH]c2cc1C ?
Lamin A splicing: 4%[46 µM]

Results for CN(C)S(=O)(=O)Oc1cccc(C(=O)Nc2ccc(Cl)c(Cl)c2)c1 ?
HTT cytoprotect: -46%; NPSR antagonist: -29%[46.1 µM]; CBFb-RUNX1 inh: 10%; MBNL1 CUG block: -3%; HttQ103 aggreg: 13µM*; Lamin A splicing: inconclusive

Results for CCOC(=O)c1ccc(NC(=O)CSc2nccn2Cc2ccc(OC)cc2)cc1 ?
Lamin A splicing: -1%[46 µM]

Results for COc1ccc(CNC(=O)COC(=O)c2cc(-c3ccc(Cl)s3)nc3ccccc23)cc1 ?
HTT cytoprotect: 16%; NPSR antagonist: 10µM*; CBFb-RUNX1 inh: 0%; MBNL1 CUG block: inconclusive; HttQ103 aggreg: 7%; Lamin A splicing: 2%

What do the screens show for `Cc1ccc(OCc2nnc(SCC(=O)N3CCOCC3)n2C)cc1`?
HTT cytoprotect: 13µM*; NPSR antagonist: -6%[46.1 µM]; CBFb-RUNX1 inh: 4%; MBNL1 CUG block: 3%; HttQ103 aggreg: 4%; Lamin A splicing: 6%

Results for COC(CNC(=O)c1ccc(N2CCc3ccccc32)c([N+](=O)[O-])c1)OC ?
HTT cytoprotect: 15%[10 µM]; NPSR antagonist: -29%; CBFb-RUNX1 inh: -11%; MBNL1 CUG block: inconclusive; HttQ103 aggreg: 11µM*; Lamin A splicing: inconclusive

What do the screens show for `CCCCCCCCCCCCCCCC(=O)OCC(O)C1OC(=O)C(O)=C1O` (configuration not stated)?
HTT cytoprotect: -61%; CBFb-RUNX1 inh: -22%
